According to ChEMBL document CHEMBL1201862, “PubChem BioAssay data set” (2004):
About 3,600 (6.2%) of roughly 58,000 sequences were called active. No stated cut-off is given here; in the data, active = GI50 up to about 1.1 µM and inactive = higher. What follows is part of a selection rich in actives, with near analogues and random picks from the rest. Potency and affinity values are given separately.

tested on: NCI-H23

Substance | GI50 [µM]
mu-(1,7-nanodiamine-N,N')bis-(cis-aminedichloroplatimum (II)), CHEMBL2146215 | 4.37
[Bis(aminomethyl)pentamethylenesilane]tetrachloropaltinum(IV), CHEMBL2146204 | 1.51
CISPLATIN, CHEMBL11359 | 0.783
[Bis(aminomethyl)pentamethylenesilane]dichloropaltinum(II), CHEMBL2146202 | 4.59
[Bis(aminomethyl)dimethylsilane]tetrachloroplatinum(IV), CHEMBL2146190 | 3.98
[Bis(aminomethyl)tetramethylenesilane]dichloropaltinum(II), CHEMBL2146205 | 13.5
[Bis(aminomethyl)tetramethylenesilane]tetrachloropaltinum(IV), CHEMBL2146189 | 3.33
[Bis(aminomethyl)diethylsilane]tetrachloroplatinum(IV), CHEMBL2146203 | 2.79
